Reference: PubChem BioAssay
Active and inactive are the calls of the source.

Experiment: osmotic lysis modulators in infected erythrocytes, primary screen, PSAC antagonist project, cell-based, P. falciparum Indochina, OD700, 3 h (AID 1156)
Settings: higher = more signal, called active from +8 up or from −8 down

z-score, inactive:
C=C(C)[C@@H]1CC=C(C(O)C2C=CC3C(=O)N(c4ccccc4)C(=O)C3N2Nc2ccc(C#N)cc2)CC1 (stereo partly specified) 0.625
C=C(COC)/C(=C/C[C@@H](OC(=O)c1ccncc1)c1ccccc1OCCO)c1cc(C(=O)OC)ccc1OC 1.74
CC(C)C[C@@H]1NC(=O)[C@@H]2C[C@H](C(=O)NCCCCCC[N+](C)(C)C)[C@H](c3cccc(OCCO)c3)N2C1=O -0.953
O=C1C2C=CC(C(O)c3ccco3)N(Nc3ccccc3)C2C(=O)N1c1ccccc1 (stereo unspecified) -0.284
CCOC(=O)C[C@H]1[C@H](OC(=O)c2ccc(-c3ccccc3)cc2)[C@@H](NC(=O)Cc2ccc(OC)cc2)c2cc(OCCCO)ccc2N1C(=O)Cc1ccc(OC)cc1 0.222
CCOC(=O)C1=CC[C@@H](c2ccccc2)N(S(=O)(=O)c2ccc(C)cc2)[C@H]1c1cccc(OC)c1 -0.422
CN1C=C(C(=O)OCCS(C)(=O)=O)C(C(=O)OCCS(C)(=O)=O)=CC(c2ccc(CO)cc2)=CC1c1cccs1 (stereo unspecified) 0.298
COC(=O)C(CC#Cc1ccc2c(c1)[C@]1(C(=O)N2)[C@H](c2ccc(OCCO)cc2)N2[C@H](c3ccccc3)[C@H](c3ccccc3)OC(=O)[C@H]2[C@@H]1C(=O)N1CCN(c2ncccn2)CC1)C(=O)OC 0.257

Experiment: PSAC antagonists in infected red cells, primary screen, cell-based, P. falciparum Indochina, OD700, 18 h (AID 1157)
Settings: P. falciparum Indochina infected erythrocytes, osmotic lysis OD700, 18 h; higher = more signal, called active from +8 up or from −8 down

z-score, inactive:
COCCOC(=O)N1C(=O)[C@@]2(c3ccccc31)[C@H](c1ccc(OCCO)cc1)N1[C@H](c3ccccc3)[C@H](c3ccccc3)OC(=O)[C@H]1[C@@H]2C(=O)N1CCCCCCC1 1.64
CCCCCN1CC=CC23O[C@@H]4/C=C\CCC(C)OC(=O)C4[C@H]2C(=O)N(CCCCCCO)[C@@H]3C1=O (stereo partly specified) 0.967
COCCOC(=O)N1C(=O)[C@@]2(c3ccccc31)[C@H](c1ccccc1OCCO)N1[C@H](c3ccccc3)[C@H](c3ccccc3)OC(=O)[C@H]1[C@@H]2C(=O)N1CCCCCCC1 0.557
C=C[C@@H](OC)[C@H](OC(=O)Nc1ccc(SC)cc1)c1ccc(OCCO)cc1 1.78
COC(=O)[C@@]1(Cc2ccc(F)cc2)[C@H]2c3cc(C(=O)N(C)C)n(Cc4c(CO)[nH]cc(C)c4=O)c3C[C@H]2CN1C(=O)c1ccccc1 0.816
Cc1ccccc1C(O)C1C=CC2C(=O)N(c3ccccc3)C(=O)C2N1Nc1ccc([N+](=O)[O-])cc1 (stereo unspecified) 1.52
COc1cc(NN2C(C(O)c3cc(OC)c(OC)c(OC)c3)C=CC3C(=O)N(c4ccccc4)C(=O)C32)cc(OC)c1OC (stereo unspecified) -1.19
C=CCC(OC(C)=O)[C@@H]1[C@@H](N(Cc2cccc3ccccc23)C(=O)c2cccc3ccccc23)c2cc(OCCCO)ccc2N1C(=O)c1ccc2ccccc2c1 (stereo partly specified) 0.0897
COC(=O)[C@@]1(Cc2ccccc2)[C@H]2c3cc(C(=O)N4CCCC4)n(CCSCCO)c3C[C@H]2CN1C(=O)c1ccccc1 0.691
Cc1cccc([C@H]2C[C@H]3C(I)=C[C@@H]2C(=O)[C@]32CO2)c1 -0.0624
O=C1C2C=CC(C(O)C=Cc3ccc([N+](=O)[O-])cc3)N(Nc3ccccc3)C2C(=O)N1c1ccccc1 (stereo unspecified) 1.81
CC(=O)NCCCC[C@@H]1NC(=O)[C@H]2C[C@@H](C(=O)NCCCCCNC(=O)CS)[C@@H](c3cccc(OCCO)c3)N2C1=O 0.227
C=C[C@H](C)[C@H](OC(=O)Nc1ccc(OC)cc1)c1ccc(OCCO)cc1 0.746
CCOC(=O)C[C@H]1[C@H](OC(=O)c2ccc(C(=O)c3ccccc3)cc2)[C@@H](NC(=O)CC(C)C)c2cc(OCCCO)ccc2N1C(=O)Cc1ccc(OC)cc1 0.0625
Cc1ccccc1C(O)C1C=CC2C(=O)NC(=O)C2N1Nc1ccc(Cl)cc1Cl (stereo unspecified) 0.975
COc1cc2c(cc1O)C(c1ccc(CN3CCCC3)cc1)N(C)CC2 (stereo unspecified) 0.0339
COc1ccc([Si](C)(C)[C@@H]2[C@@H](CCn3cc([C@H](O)c4ccccc4)nn3)O[C@]3(C(=O)N(Cc4cccc(N5C(=O)c6cccc7cccc5c67)c4)c4ccccc43)[C@H]2C)cc1 0.794
CC(C)(C)OC(=O)CC[C@]1(C(=O)N2CCCCC2)COC(c2ccc(OCCCO)cc2)=N1 0.663
